Where a name gives a salt, the structure may show the parent alone.
System: replication-induced senescent mouse newborn dermal fibroblasts (NBF)
Test: relative cell viability of senescent cells (fraction); higher = less killing of senescent cells
Conditions: 1 µM; 3 days
Experimental: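 Replication-induced senescent newborn mouse skin fibroblasts (NBFs) in 24-well plates were treated with a Selleck FDA-approved drug library at 1 µM for 3 days.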

Row | Structure (SMILES) | relative cell viability
1 | COc1nc(N)nc2c1ncn2[C@@H]1O[C@H](CO)[C@@H](O)[C@@H]1O [Nelarabine] | 1.08
2 | CC/C(=C(/CC)c1ccc(O)cc1)c1ccc(O)cc1 [Diethylstilbestrol] | 1.06
3 | Cc1ccc(NC(=O)c2ccc(CN3CCN(C)CC3)cc2)cc1Nc1nc(-c2cccnc2)cs1 [Masitinib (AB1010)] | 0.602
4 | Nc1ccn([C@H]2CC[C@@H](CO)O2)c(=O)n1 [Zalcitabine] | 0.129
5 | C[C@H](N[C@@H](CCc1ccccc1)C(=O)O)C(=O)N1CCC[C@H]1C(=O)O [Enalaprilat Dihydrate] | 0.862
6 | Clc1ccc(CCC(Cn2ccnc2)Sc2c(Cl)cccc2Cl)cc1 (stereo not given) [Butoconazole nitrate] | 1.14
7 | Cc1cn[nH]c1 [Fomepizole] | 1.07
8 | C[C@H](Cc1cc2c(c(C(N)=O)c1)N(CCCO)CC2)NCCOc1ccccc1OCC(F)(F)F [Silodosin] | 0.806
9 | NCCCC(O)(P(=O)(O)O)P(=O)(O)O [Alendronate sodium trihydrate] | 0.251
10 | O=c1[nH]c(=O)n([C@H]2C[C@H](O)[C@@H](CO)O2)cc1C(F)(F)F [Trifluridine] | 0.971
11 | Nc1nc2c(ncn2COCCO)c(=O)[nH]1 [Aciclovir] | 1.06
12 | Nc1ccc(O)c(C(=O)O)c1 [Mesalamine] | 0.351
13 | Cc1nc2n(c(=O)c1CCN1CCC(c3noc4cc(F)ccc34)CC1)CCCC2 [Risperidone] | 0.76
14 | CNC(=O)c1ccc2cc([C@@]3(O)CCn4cncc43)ccc2c1 [TAK-700 (Orteronel)] | 0.282
15 | CC(=O)[C@H]1CC[C@H]2[C@@H]3CCC4=CC(=O)CC[C@]4(C)[C@H]3CC[C@]12C [Progesterone] | 0.968
16 | c1ccc2[nH]c(-c3cscn3)nc2c1 [Thiabendazole] | 1.03
17 | CC(C)CN(C[C@@H](O)[C@H](Cc1ccccc1)NC(=O)O[C@H]1CO[C@H]2OCC[C@H]21)S(=O)(=O)c1ccc(N)cc1 [Darunavir Ethanolate] | 0.839
18 | Cn1ccnc1S [Methimazole] | 0.994
19 | COc1ccccc1OCC(O)CN1CCN(CC(=O)Nc2c(C)cccc2C)CC1 (stereo not given) [Ranolazine 2HCl] | 0.773
20 | COc1cc(Nc2nc3ccccc3nc2NS(=O)(=O)c2ccc(NC(=O)c3ccc(C)c(OC)c3)cc2)cc(OC)c1 | 0.969

Row | Structure (SMILES) | relative cell viability
21 | O=C(O)C[C@H](O)C[C@H](O)/C=C/c1c(C2CC2)nc2ccccc2c1-c1ccc(F)cc1 [Pitavastatin Calcium] | 1.08
22 | COc1ccc2cc([C@H](C)C(=O)O)ccc2c1 [Naproxen Sodium] | 0.686
23 | CCc1c2c(nc3ccc(OC(=O)N4CCC(N5CCCCC5)CC4)cc13)-c1cc3c(c(=O)n1C2)COC(=O)[C@]3(O)CC [Irinotecan] | 0.893
24 | O=C(C1CCCCC1)N1CC(=O)N2CCc3ccccc3C2C1 (stereo not given) [Praziquantel] | 1.07
25 | COC(=O)C1=C(C)NC(C)=C(C(=O)OCC(C)C)C1c1ccccc1[N+](=O)[O-] (stereo not given) [Nisoldipine] | 1.12
26 | O=C(Nc1cccc2c(=O)cc(-c3nnn[nH]3)oc12)c1ccc(OCCCCc2ccccc2)cc1 [Pranlukast] | 1.01
27 | CC(C)NCC(O)COc1ccc(CCOCC2CC2)cc1 (stereo not given) [Betaxolol HCl] | 1.1
28 | Nc1ccn([C@@H]2O[C@H](CO)[C@@H](O)C2(F)F)c(=O)n1 [Gemcitabine] | 0.11
29 | C[C@@H]1C/C=C/C=C/C=C/C=C/[C@H](O[C@@H]2O[C@H](C)[C@@H](O)[C@H](N)[C@@H]2O)C[C@@H]2O[C@](O)(C[C@@H](O)C[C@H]3O[C@@H]3/C=C/C(=O)O1)C[C@H](O)[C@H]2C(=O)O [Natamycin] | 0.0794
30 | Cc1ccccc1N1C(=O)c2cc(S(N)(=O)=O)c(Cl)cc2NC1C (stereo not given) [Metolazone] | 0.962
31 | Nc1cccc2c1C(=O)N(C1CCC(=O)NC1=O)C2=O (stereo not given) [Pomalidomide] | 1.19
32 | C[C@H]1C[C@H]2[C@@H]3CCC4=CC(=O)C=C[C@]4(C)[C@H]3C(=O)C[C@]2(C)[C@@]1(O)C(=O)CO [Meprednisone] | 1.09
33 | CCOc1ccc(Cc2cc([C@@H]3O[C@H](CO)[C@@H](O)[C@H](O)[C@H]3O)ccc2Cl)cc1 [Dapagliflozin] | 1.2
34 | COC(=O)C1=C(C)NC(C)=C(C(=O)OC)C1c1ccccc1[N+](=O)[O-] [Nifedipine] | 1.01
35 | Cc1cn(-c2cc(NC(=O)c3ccc(C)c(Nc4nccc(-c5cccnc5)n4)c3)cc(C(F)(F)F)c2)cn1 [Nilotinib (AMN-107)] | 0.044
36 | O=S(=O)(O)CCS [Mesna] | 1.04
37 | C[C@H](Cn1cnc2c(N)ncnc21)OCP(=O)(O)O [Tenofovir] | 0.893
38 | CC(C)[N+]1(C)[C@@H]2CC[C@H]1C[C@@H](OC(=O)C(CO)c1ccccc1)C2 (stereo not given in full) [Ipratropium Bromide] | 0.902
39 | CN(Cc1cnc2nc(N)nc(N)c2n1)c1ccc(C(=O)N[C@@H](CCC(=O)O)C(=O)O)cc1 [Methotrexate] | 0.692
40 | CCCCC(=O)O[C@]1(C(=O)CO)[C@@H](C)C[C@H]2[C@@H]3CCC4=CC(=O)C=C[C@]4(C)[C@@]3(F)[C@@H](O)C[C@@]21C [Betamethasone Valerate] | 1.15

From the supplement of paper PMC7184167
